PubChem BioAssay AID1159580 (chemical genetic matrix, 2015)
Several values for one entry are separate records, joined by “and”; a condition that tells them apart may be missing. Equal values may be shown once. About 2,000 (36%) of roughly 5,500 compounds were called active. About 18% were inconclusive and are not listed. No stated cut-off is given here; in the data, active means normalized growth mostly below about 0.91 (no sharp cut-off); inconclusive means no clear call, values can overlap the other calls; inactive means mostly above about 0.92. The list shows a part of the results. Where a SMILES comes first, the peptide text is derived from it. Side-chain parts run from the residue outwards. [ ]: non-standard residue; d: D form. The star is where a group is joined. X1 = CCC(C)C(N)C1=NC(C(=O)*)CS1; Orn = NCCC[CH](N)C(=O)O

Assay: chemical genetic growth profiling, strain panel (AID 1159580);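 further: tested at 20 µM; growth read once vehicle control cultures reached saturation at 30 °C; 1 = growth at the plate median or of vehicle wells; lower values mean less growth of the strain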
Conditions: S. cerevisiae deletion strains, growth OD

Measured: normalized growth

CCC(C)C(N)C1=NC(C(=O)NC(CC(C)C)C(=O)NC(CCC(=O)O)C(=O)NC(C(=O)NCCCCC2NC(=O)C(CC(N)=O)NC(=O)C(CC(=O)O)NC(=O)C(Cc3cnc[nH]3)NC(=O)C(Cc3ccccc3)NC(=O)C(C(C)CC)NC(=O)C(CCCN)NC2=O)C(C)CC)CS1 (stereo not drawn) (cyclo(DNK([Ile-Glu-Leu-X1])[Orn]IFH); configuration not given here)
inactive: locus YAL013W, strain DEP1, active compounds read low 1.01 | locus YAL021C, strain ccr4, active compounds read low 0.992 | locus YAL026C, strain drs2, active compounds read low 0.929 | locus YAL030W, strain snc1, active compounds read low 0.997 | locus YBL061C, strain skt5, active compounds read low 1 | locus YBR009C, strain hhf1, active compounds read low 0.952 | locus YBR021W, strain FUR4, active compounds read low 1.01 | locus YBR023C, strain chs3, active compounds read low 1.02 | locus YBR171W, strain sec66, active compounds read low 1 | locus YBR229C, strain ROT2, active compounds read low 0.991 | locus YBR231C, strain swc5, active compounds read low 0.999 | locus YBR279W, strain paf1, active compounds read low 1.01 | locus YCL011C, strain gbp2, active compounds read low 0.968 | locus YCL016C, strain dcc1, active compounds read low 0.981 | locus YCL029C, strain bik1, active compounds read low 1.01 | locus YCL061C, strain MRC1, active compounds read low 0.993 | locus YCL069W, strain vba3, active compounds read low 1 | locus YCR088W, strain abp1, active compounds read low 1.01 | locus YDL005C, strain med2, active compounds read low 0.999 | locus YDL035C, strain GPR1, active compounds read low 0.998 | locus YDL040C, strain nat1, active compounds read low 1.01 | locus YDL074C, strain BRE1, active compounds read low 1.04 | locus YDL101C, strain DUN1, active compounds read low 1 | locus YDL185W, strain tfp1, active compounds read low 1.04 | locus YDL192W, strain arf1, active compounds read low 1 | locus YDR001C, strain nth1, active compounds read low 0.987 | locus YDR069C, strain doa4, active compounds read low 1.02 | locus YDR101C, strain arx1, active compounds read low 1.02 | locus YDR137W, strain rgp1, active compounds read low 0.992 | locus YDR150W, strain NUM1, active compounds read low 1 | locus YDR159W, strain sac3, active compounds read low 0.996 | locus YDR162C, strain NBP2, active compounds read low 0.976 | locus YDR195W, strain ref2 0.976 | locus YDR297W, strain sur2, active compounds read low 1.01 | locus YDR318W, strain mcm21, active compounds read low 0.989 | locus YDR334W, strain swr1, active compounds read low 1.01 | locus YDR335W, strain msn5, active compounds read low 1.01 | locus YDR388W, active compounds read low 1.01 | locus YDR392W, strain spt3, active compounds read low 0.94 | locus YDR502C, strain sam2, active compounds read low 1.01 | locus YEL003W, strain gim4, active compounds read low 1.01 | locus YEL037C, strain rad23, active compounds read low 1.01 | locus YEL061C, strain CIN8 (second series), active compounds read low 1.01 | locus YEL061C, strain CIN8, active compounds read low 0.998 | locus YER015W, strain faa2, active compounds read low 1.01 | locus YER016W, strain bim1, active compounds read low 1 | locus YER110C, active compounds read low 1 | locus YER111C, strain swi4, active compounds read low 1.01 | locus YER155C, strain BEM2 (second series), active compounds read low 1.01 | locus YER155C, strain BEM2, active compounds read low 0.992 | locus YER167W, strain BCK2, active compounds read low 1.01 | locus YFR010W, strain ubp6, active compounds read low 1.03 | locus YGL078C, strain dbp3, active compounds read low 1.01 | locus YGL086W, strain mad1, active compounds read low 1.05 | locus YGL167C, strain pmr1, active compounds read low 1.02 | locus YGL173C, strain kem1, active compounds read low 1 | locus YGL227W, strain vid30, active compounds read low 1 | locus YGL240W, strain doc1, active compounds read low 1.03 | locus YGL248W, strain PDE1, active compounds read low 1 | locus YGL253W, strain hxk2, active compounds read low 0.993 | locus YGR135W, strain pre9, active compounds read low 1.01 | locus YGR252W, strain gcn5, active compounds read low 0.924 | locus YHR013C, strain ard1, active compounds read low 0.991 | locus YHR027C, strain rpn1, active compounds read low 1.01 | locus YHR030C, strain SLT2, active compounds read low 1 and 1.02 | locus YHR079C, strain IRE1 (second series), active compounds read low 1 | locus YHR079C, strain IRE1, active compounds read low 1.05 | locus YHR094C, strain hxt1, active compounds read low 0.993 | locus YHR129C, strain ARP1, active compounds read low 0.994 | locus YHR142W, strain chs7, active compounds read low 1.04 | locus YHR200W, strain rpn10, active compounds read low 0.984 | locus YIL066C, strain RNR3, active compounds read low 1 | locus YIL073C, strain SPO22, active compounds read low 1.19 | locus YIL125W, strain kgd1, active compounds read low 1.01 | locus YIR030C, strain dcg1, active compounds read low 0.993 | locus YJL092W, strain hpr5, active compounds read low 1 | locus YJL095W, strain BCK1 (second series), active compounds read low 1.01 | locus YJL095W, strain BCK1, active compounds read low 0.999 and 1.04 | locus YJL115W, strain asf1, active compounds read low 0.989 | locus YJL129C, strain trk1, active compounds read low 1.02 | locus YJL134W, strain LCB3, active compounds read low 1 | locus YJL154C, strain vps35, active compounds read low 1 | locus YJL164C, strain tpk1, active compounds read low 0.972 | locus YJL166W, strain qcr8, active compounds read low 1.01 | locus YJL168C, strain set2, active compounds read low 1.01 | locus YJL187C, strain SWE1 (second series), active compounds read low 0.997 | locus YJL187C, strain SWE1, active compounds read low 1 | locus YJR043C, strain POL32, active compounds read low 0.996 | locus YJR066W, strain TOR1, active compounds read low 0.969
